Data from PubChem BioAssay.

The compounds below were run against E3 ubiquitin-protein ligase XIAP (Homo sapiens) (UniProt P98170) (assay: small molecules binding XIAP protein – biophysical, small-molecule microarray, fluorescence 635 nm, primary screen (AID 1181;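 also: score merges 667 nm emission and signal to noise over triplicate slides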)). Conditions: higher = more signal.
Sequence of E3 ubiquitin-protein ligase XIAP (Homo sapiens) (P98170 whole entry, looked up): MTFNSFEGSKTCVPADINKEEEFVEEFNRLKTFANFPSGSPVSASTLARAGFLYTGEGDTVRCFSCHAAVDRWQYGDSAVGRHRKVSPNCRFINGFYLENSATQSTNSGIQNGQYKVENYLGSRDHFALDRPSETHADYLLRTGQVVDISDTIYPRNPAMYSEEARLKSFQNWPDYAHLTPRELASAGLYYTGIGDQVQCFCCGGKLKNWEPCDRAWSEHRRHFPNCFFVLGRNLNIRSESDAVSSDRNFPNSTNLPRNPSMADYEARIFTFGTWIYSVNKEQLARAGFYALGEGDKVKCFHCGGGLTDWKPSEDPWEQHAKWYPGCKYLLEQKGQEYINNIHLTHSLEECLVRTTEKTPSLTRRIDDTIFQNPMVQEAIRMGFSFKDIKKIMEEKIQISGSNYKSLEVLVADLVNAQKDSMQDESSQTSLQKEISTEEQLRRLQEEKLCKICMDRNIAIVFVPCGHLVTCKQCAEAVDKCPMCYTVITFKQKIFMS
`CN1CCC(CCCO)=CC1c1ccc(CN2CCCC2)cc1` (stereo not drawn) gave a composite z-score of 0.194. Compound `C=C[C@H](C)[C@@H](O)c1ccc(O)c2ccccc12` has a composite z-score of -0.0622. `COCCOC(=O)N1C(=O)[C@@]2(c3cc(C#CC4=CCCCC4)ccc31)[C@H](C(=O)N1CCc3cc(OC)c(OC)cc3C1)[C@H]1C(=O)O[C@H](c3ccccc3)[C@H](c3ccccc3)N1[C@@H]2c1ccccc1OCCO` was tested, and the composite z-score was 0.0039. For `COC(=O)C1=CC(CCCO)=CC(C2CC2)N(Cc2sc3ccccc3c2Cl)C=C1C(=O)OC` (stereo not drawn), the composite z-score was -0.0172. In the case of `NC(=O)NCC#Cc1ccc2c(c1)[C@]1(C(=O)N2)[C@H](C(=O)N2CCCCCCC2)[C@H]2C(=O)O[C@H](c3ccccc3)[C@H](c3ccccc3)N2[C@@H]1c1ccc(OCCO)cc1`, the composite z-score is reported as 0.0368. `COc1ccccc1CN1C(=O)c2ccccc2[C@@H](C(=O)NCCN2CCOCC2)[C@@H]1c1ccc(CO)cc1` showed a composite z-score of 0.101. `O=c1cccc(C=Cc2ccccc2)o1` was tested, and the composite z-score was -0.248. `C=C[C@@H](COC(C)=O)N(Cc1ccc([N+](=O)[O-])cc1)S(=O)(=O)c1ccc(Br)cc1` gave a composite z-score of 0.0345. With `CC(C)C(=C=CC[C@@H](O)c1ccccc1OCCO)C[C@@H](O)c1ccccn1` the composite z-score was 0.0709. Compound `CCCCC=C[C@@H](NC(=O)c1ccc(C(=O)OC)cc1)c1ccccc1` has a composite z-score of -0.145. For `O=c1oc(-c2ccccc2)nc2cc(Br)ccc12`, the composite z-score was 0.208. `C=CC(COC(C)=O)NS(=O)(=O)c1ccc(Br)cc1` (stereo not drawn) gave a composite z-score of -0.338. For `CS(=O)(=O)CCOC(=O)C1=CC(CCCO)=CC(c2cccs2)N(Cc2cc3c(cc2Br)OCO3)C=C1C(=O)OCCS(C)(=O)=O` (stereo not drawn), the composite z-score was 0.122. `CCC[C@@H]1C=C(C(=O)O)[C@H](c2ccc(C)cc2)N1S(=O)(=O)c1ccc(C)cc1` showed a composite z-score of 0.22. `CC(C)NC(=O)[C@@H]1c2ccccc2C(=O)N(Cc2ccccc2)[C@H]1c1ccc(CO)cc1` showed a composite z-score of -0.0473. `Cc1ccc(S[C@]2(C(=O)NCc3ccccc3)CC(=O)N(Cc3ccccc3)[C@@H]2c2ccc(CO)cc2)cc1` gave a composite z-score of -0.121. In the case of `COC(=O)c1ccc(C(O)C2C=CC3C(=O)N(C)C(=O)C3N2NC(=O)OC(C)(C)C)o1` (stereo not drawn), the composite z-score is reported as 1.42. Compound `COc1ccc(C(=O)Nc2cccc(CN3C(=O)[C@]4(O[C@H](CC(=O)N5CCC[C@H]5CO)[C@@H]([Si](C)(C)c5ccc(OC)cc5)[C@@H]4C)c4ccccc43)c2)cc1` has a composite z-score of -0.0998. For `CC(C)Cc1ccc(CN2CC[C@@H](NS(=O)(=O)c3ccccc3)C2)cc1`, the composite z-score was -0.178. In the case of `C=CCC(OC(C)=O)[C@@H]1[C@@H](N(Cc2cccc3ccccc23)C(=O)c2cccc3ccccc23)c2cc(OCCCO)ccc2N1C(=O)c1ccc2ccccc2n1` (stereo partly drawn), the composite z-score is reported as -0.124. In the case of `COCCOC(=O)N1C(=O)[C@@]2(c3cc(C#CCNC(N)=O)ccc31)[C@H](c1ccc(OCCO)cc1)N1[C@H](c3ccccc3)[C@H](c3ccccc3)OC(=O)[C@H]1[C@@H]2C(=O)N1CCc2cc(OC)c(OC)cc2C1`, the composite z-score is reported as -0.0999. `O=C1C=CC(=O)[C@@H]2CC(COc3ccccc3)=C3[C@@H](CCc4ccccc4)OB(O)C[C@@H]3[C@H]12` gave a composite z-score of 0.0767. With `[N-]=[N+]=NCc1ccccc1[C@@H]1OC(c2ccc(OCCCO)cc2)=N[C@]1(Cc1ccccc1N=[N+]=[N-])C(=O)NCc1ccccc1` the composite z-score was 0.0852. For `NCCCCCCNC(=O)[C@H]1C[C@H]2C(=O)NCC(=O)N2[C@H]1c1cccc(OCCO)c1`, the composite z-score was 0.0785. Work on `CCCCCN1CC=CC23O[C@@H]4/C=C\CCC(C)OC(=O)C4[C@H]2C(=O)N(CCCCCO)[C@@H]3C1=O` (stereo partly drawn) yielded a composite z-score of -0.144. For `O=C(NCc1ccccc1)[C@]1(CCS(=O)(=O)c2ccccc2)N=C(c2ccc(OCCCO)cc2)O[C@@H]1c1ccccc1`, the composite z-score was 0.323. Work on `C=CC(=C)C1=CCO[C@@H]1[C@H]1CCCN1S(=O)(=O)c1ccccc1[N+](=O)[O-]` yielded a composite z-score of -0.119. `COc1ccc(C(=O)Nc2cccc(CN3C(=O)[C@@]4(O[C@@H](CCn5cc(CCO)nn5)[C@H]([Si](C)(C)c5ccc(OC)cc5)[C@H]4C)c4ccccc43)c2)cc1` showed a composite z-score of 0.126. In the case of `CCCC[C@H]1OB(O)C[C@H]2C1=C(C)C[C@H]1C(=O)N(Cc3ccccc3)C(=O)[C@H]12`, the composite z-score is reported as -0.0627. Work on `COc1ccc(NN2C(C(O)c3ccc(OC)c(OCc4ccccc4)c3)C=CC3C(=O)N(C4CCCCC4)C(=O)C32)cc1` (stereo not drawn) yielded a composite z-score of -0.141. With `COCC(=C=CC[C@H](O)c1ccc(OCCO)cc1)C[C@H](O)c1cc(Cl)cc(Cl)c1O` the composite z-score was 0.0724. With `O=C/C=C/c1ccc2c(c1)OCO2` the composite z-score was -0.118. With `Cc1ccc(S[C@]2(C(=O)NCC(C)C)CC(=O)N(Cc3ccccc3Cl)[C@@H]2c2ccc(CO)cc2)cc1` the composite z-score was 0.012.
